Growth data for 40 compounds are collected here from PubChem BioAssay (NCI).

This is part of a sample that, as a whole, favours compounds with a hit. Of some 83,000 tested, about 20% had one in any assay.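 Values shown are percent growth following 48 h exposure of cells in 96-well plates to a single concentration of compound; below 10 was considered active.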 Unmarked numbers belong to inactive results. The source made the active and inactive calls.

This test has as its system HL-60(TB) leukemia. Nature of the test: NCI-60 one-dose screen, 48 h (100 = growth as untreated, 0 = no growth, -100 = all killed). The conditions noted are these: 10 µM unless noted.
Turning to `CC(=O)C1CCC(C)=CC1=O` (stereo not given), the growth is 119%.

Turning to `CO[C@H]1CC(=O)n2c3ccccc3c3c4c(c5c6ccccc6n1c5c32)C(=O)NC4=O`, the growth is 96.9%.

`O=C1c2ccc3c4c(ccc(c24)C(=O)N1CCCNCc1ccccc1)C(=O)N(CCCNCc1ccccc1)C3=O`: the growth is -71.3% (active).

`CC(=O)N(C)N=Nc1ccc(C)cc1`: the growth was 117%.

For the compound `COC(=O)Cn1c2c(c3c(OC)cccc31)C(=O)c1ccccc1-2`, the growth was 75.6%.

In the case of `O=S(=O)(Nc1ccc(Br)c(Cl)c1)c1ccc(-c2cnc(C3CC3)o2)cc1`, the growth was -4.27% (active).

On to `CCCNc1nc(C)[nH]c(=O)c1S`, for which the growth is 92.1%.

On to `O=C1NN(C(=O)c2ccc(Cl)cc2)C(c2ccccc2)=N/C1=C\c1cn(-c2ccccc2)nc1-c1ccccc1`, for which the growth was 94.5%.

For `CN(C)CCN1C(=O)c2cccc3c(/C=C/CN4C(=O)c5cccc6cccc(c56)C4=O)ccc(c23)C1=O`, the growth was 12.9%.

Take `CCn1cc(CNc2ccc(C(=O)Nc3ccc4ccccc4c3)cc2)c(C)n1`: the growth was 79.8%.

For `COC(=O)/C=C1\SC(=Nc2ccc(F)cc2)N(CCc2c[nH]c3ccccc23)C1=O`, the growth was 73.7%.

With `Cn1c2c(c(=O)[nH]c1=O)NC1=C(C(=O)c3ccccc31)C1(C=C(O)c3ccccc31)N2` (stereo not given), the growth was 109%.

In the case of `CCOC(=O)C1CCN(c2ccc(N3C[C@@H](CNCc4ccc(C(=N)N)cc4)OC3=O)cc2)CC1`, the growth is 101%.

Turning to `Oc1c(Cl)cc(Cl)c2ccc(Cn3cc(-c4cccc(C(F)(F)F)c4)nn3)nc12`, the growth is -18.9% (active).

For `CCNCCNc1cc(-c2ccc(C(F)(F)F)cc2)c(C#N)c2nc3cc(Cl)c(Cl)cc3n12`, the growth is -56.9% (active).

For the compound `CN1COc2ccc3ccccc3c2C1`, the growth is 93.2%.

For the compound `OCC(O)COc1ccc(Cl)cc1Cl` (stereo not given), the growth was 103%.

Turning to `C=C1C(=O)O[C@H]2[C@H]1CC/C(Cn1cc(CNCCc3c[nH]c4ccc(Cl)cc34)nn1)=C\CC[C@@]1(C)O[C@@H]21`, the growth is -55.2% (active).

In the case of `Cc1cc(C(=O)O)c(C)n1-c1cccc(C(=O)O)c1`, the growth is 56.2%.

For the compound `O=S(=O)(Nc1ncccn1)c1ccc(Nc2ccc3nnc(-c4ccncc4)n3n2)cc1`, the growth was 101%.

Regarding `COc1ccc(C2=C(c3cccc(OC)c3)C(=O)c3ccc(C)nc3C2=O)cc1`, the growth is 41.1%.

With `Nc1ccc(Cl)c([N+](=O)[O-])c1`, the growth is 118%.

In the case of `O=C(c1ccc(Cl)cc1)N1CCCCC1`, the growth is 98.7%.

Turning to `C#CC[C@@H]1C[C@]2(C)[C@H]3CC[C@@H]4[C@H]5C(C(=C)C)CC[C@]5(C(=O)NCCCCCCCCN)CC[C@@]4(C)[C@]3(C)CC[C@H]2C(C)(C)[C@H]1OC(C)=O` (stereo not given in full), the growth was 22%.

As to `Cn1c(-c2ccccc2)c(/C=C/C2=[N+](C)c3ccccc3C2(C)C)c2ccccc21`, the growth is -52.5% (active).

In the case of `Nc1ccccc1-c1ccn[nH]1`, the growth was 95.6%.

With `CC(C)NS(=O)(=O)c1cccc(-c2ccc3c(=O)n(CCCN)c4c(c3c2)C(=O)c2ccccc2-4)c1`, the growth was 125%.

As for `COc1ccc(S(=O)(=O)N2CC3(COC3)C2)cc1NC(=O)c1[nH]c(C)c2c1CCCCC2=O`, the growth is -11% (active).

With `COc1cc2c(cc1O)CC[C@@H]1[C@@H]2CC[C@]2(C)[C@@H](OCCCN(C)C)CC[C@@H]12`, the growth is -48.5% (active).

Consider `O=C(NCc1ccccc1)c1cccc([N+](=O)[O-])c1`, for which the growth is 101%.

Regarding `COc1ccc(-c2nn(-c3ccc(NC(=O)c4ccc(Cl)c(C(F)(F)F)c4)cc3)cc2-c2ccncc2)cc1Cl`, the growth was 2.89% (active).

Turning to `O=C(Nc1ccccc1)NS(=O)(=O)c1c[nH]c(=S)[nH]c1=O`, the growth was 77.8%.

For the compound `COc1cccc(-c2ccc3c(c2)NC(=O)/C3=C\c2ccc[nH]2)c1`, the growth is -1.26% (active).

Consider `Nc1ccc(-c2nc3ccc4[nH]ncc4c3c3c2CCCC3)cc1F`, for which the growth is 8.91% (active).

Regarding `COc1cc(C(=O)CCCl)ccc1O`, the growth was 95.8%.

Take `COc1ccc(-c2noc(C(=O)O)c2-c2cc(OC)c(OC)c(OC)c2)cc1`: the growth was -38.5% (active).

With `O=C1Nc2cc(-c3cccc(O)c3)ccc2/C1=C/c1ccc[nH]1`, the growth is 6.76% (active).

With `CC1CCN(CCCCCOc2ccc3oc4ccccc4c(=O)c3c2)CC1`, the growth was 44.6%.

`Nc1ccc2c(c1)Cc1cc(Cl)c(Cl)cc1-2`: the growth is 53.4%.

On to `CCCc1c(CC)c(=N)c2ccccc2n1C`, for which the growth was 32.7%.
